Shown are actives, neighbours in structure and some others; about 2.2% of the full set was active somewhere.
FUS yeast rescue = qHTS for Suppressors of FUS Proteinopathy: Primary screen using FUS-linked yeast assay; Potency, µM (titrated, usually from 76.6 µM), usual class: activators; 0.24% of 390,000 active; S. cerevisiae FUS-expressing, growth rescue, OD600, 24 h;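 note: plate controls were DMSO vehicle for no effect and reference control for full effect; nearly all actives have a fitted effect of over 55% in size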
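Compound concentration series was pinned onto galactose-induced FUS-expressing yeast seeded at OD 0.005. Plates sat 24hr at 30C; absorbance at 600 nm gave growth. DMSO served as background control.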
TDP43 rescue = qHTS of TDP-43 Inhibitors; 1.8% of 410,000 active; AID 652104, 2013; Potency, µM (highest dose often 46.1 µM), inactives show top-dose growth rescue (activation), hits mostly activators; TDP-43 expressing yeast growth rescue, BacTiter-Glo, 24 h; note: % of control where 0% means no effect; nearly all actives have a fitted effect of over 50% in size
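Luminescence from BacTiter-Glo reports growth of TDP-43-expressing yeast after 24 hr at 30 deg C with compound. Cells were raffinose-pregrown to mid-log, then seeded in galactose medium at OD600=0.02.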
Mito fusion yeast = qHTS Assay for Small Molecule Inhibitors of Mitochondrial Division or Activators of Mitochondrial Fusion. S. cerevisiae fusion-defective mutant growth rescue, CellTiterGlo 48 h. 0.23% of 320,000 active. AID 485298, 2010. Potency, µM (series often up to 46.1 µM), for inactives: top-dose growth rescue (activation), most hits filed as activators; note: % of control where 0% means no effect; nearly all actives have a fitted effect of over 45% in size
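Temperature-sensitive fusion-defective S. cerevisiae (e.g. fzo1-1, mgm1-5) were grown with compound in YPEG medium (3% ethanol, 3% glycerol) for 48 hours at 37C. Growth rescue was measured as viability by CellTiterGlo luminescence after 10 minutes at ambient.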
aSyn yeast inh = qHTS of alpha-syn Inhibitors; Yeast expressing alpha-synuclein, growth rescue, BacTiter-Glo, 24 h; Potency, µM (series often up to 46.1 µM), for the others: at the top dose growth rescue (activation), hits mostly activators; AID 652106, 2013; 0.14% of 370,000 active; note: % of control where 0% means no effect; nearly all actives have a fitted effect of over 65% in size
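Rescue of yeast growth: cells expressing toxic alpha-synuclein, induced in galactose at OD600 0.02, incubated with compound 24 h at 30 C. ATP luminescence quantified growth; inhibitors of toxicity appear as activators.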
Abeta rescue = qHTS for compounds that reverse cellular toxicity of Amyloid beta (A-beta) peptide in yeast: Primary Screen | yeast expressing A-beta42, growth rescue, OD600, 48 h; response scale: 0% DMSO, 100% iron-clioquinol control | Potency, µM (highest dose often 46.1 µM), usual class: activators | 0.063% of 410,000 active | AID 1347071, 2019; note: nearly all actives have a fitted effect of over 55% in size
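Yeast growth medium received pinned compounds, then yeast cells expressing toxic A-beta were added; plates incubated at 30 C for 48 hr. Growth read as absorbance at 600 nm, normalized to DMSO and equimolar FeCl3 plus clioquinol controls.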
* marks the source's active call; other numbers are inactive results; i = inactive; ? = inconclusive; . = no result given; [ ] = dose if it differs, or a comment. Calls come from the whole dose curve; as a rule, active = well fitted curve in the direction sought with a large enough effect; inconclusive = small, poorly fitted or top-dose-only effect, or another doubt; inactive = no such curve, though single readings can be large; an effect the other way counts as inactive or inconclusive. Potency is the fitted concentration of half-maximal effect.

SMILES | FUS yeast rescue | TDP43 rescue | Mito fusion yeast | aSyn yeast inh | Abeta rescue
O=C(C[n+]1cccc(Br)c1)c1ccc2c(c1)CCCC2 | . | . | . | 2.8% | .
Cn1cnc([N+](=O)[O-])c1S(=O)(=O)c1ccc(Cl)cc1 | i | 14.1µM* | -15.7% | -0.5% | i
O=c1oc(-c2ccc(O)c(O)c2)cc2cccc(O)c12 | i | 29.7% | . | 13.6% | i
O=C(Cc1c(Cl)cccc1Cl)Nc1ccncc1Cl | i | 11.2µM* | 0.5% | 1.9% | i
Cc1ccc(Cl)cc1N1CCN(C(=O)C2(S(=O)(=O)c3ccc(Cl)cc3)CC2)CC1 | i | 25.3% | 17.6% | 8.3% | i
CCN(CC)C(=O)CC[C@H]1CC[C@]2(CCCN(C(=O)C3CCCC3)C2)O1 | i | . | . | . | .
Cc1ccc(CNc2nccn(-c3cc(C)cc(C)c3)c2=O)cc1 | i | ? | . | . | i
O=C(c1ccccc1)C(I)(I)N1CCOCC1 | . | . | . | 0.4% | .
COc1cccc(NC(=O)COC(=O)c2nc(Cl)ccc2Cl)c1 | i | 15.8µM* | 3.7% | 7.8% | i
COc1cccc(NC(=O)Cn2c(=O)n(-c3ccc(C)cc3)c(=O)c3ccccc32)c1 | i | 26.0% | . | . | i
O=c1c2ccccc2nc(/C=C/c2cccc(Br)c2)n1CCCO | i | 13.5% | 11.2µM* | 0.5% | i
O=C1COc2ccccc2N1Cc1ccccc1Cl | i | 22.4µM* | 17.9% | 15.0% | i
CCOC(=O)C1CCC(CN(Cc2c(Cl)cccc2Cl)S(=O)(=O)c2ccc(F)cc2)CC1 (stereo not drawn) | i | 26.7% | . | . | i
COCCn1c(/C=C/c2ccccc2)nc2ccccc21 | i | 0.0% | -7.0% | 5.4% | i
O=C(COC(=O)c1nc(Cl)ccc1Cl)Nc1ccc(Cl)cc1 | i | 15.8µM* | -9.2% | 0.4% | i
COC(=O)[C@]12C[C@H](CC(=O)NCC3CCCCC3)C(=O)N(Cc3cccc4ccccc34)C1=C[C@H](C(C)(C)C)O[C@@H]2C | i | . | . | . | .
Cn1ncc(SCc2ccccc2)c(Cl)c1=O | i | 20µM* | -7.7% | 11.2% | i
Cc1ccc(C)n1NC(=O)c1ccccc1 | 20µM* | -1.8% | 1.5% | -2.2% | i
O=C(c1sc2cc(F)ccc2c1Cl)N1CCN(c2ccccc2)CC1 | i | 17.8µM* | 27.9% | 0.3% | i
CCCCn1c(SCC(=O)c2ccc(O)c(O)c2)nc2ccsc2c1=O | . | 20µM* | -2.2% | 5.6% | i
CC(=O)N1N=C(c2cccs2)CC1c1ccc(C)o1 (stereo not drawn) | i | 21.4% | -0.8% | 3.2% | i
COc1ccc(-c2c3c(=O)n(C)c(=O)n(C)c3c3n2-c2ccccc2NC3c2ccco2)cc1 (stereo not drawn) | i | -16.4% | . | . | i
CCC(=O)Nc1ccc(NCc2ccc(-c3ccccc3)cc2)cc1 | i | 12.6µM* | 4.8% | 0.2% | i
Cc1ccc(-c2csc3ncnc(N4CCN(S(=O)(=O)c5cccs5)CC4)c23)cc1 | . | 4.47µM* | -30.2% | 15.5% | i
COc1ccc(/C=N\NC(=O)c2ccccc2F)cc1COc1ccc(F)cc1F | i | ? | -3.0% | 3.7% | i
SMILES | FUS yeast rescue | TDP43 rescue | Mito fusion yeast | aSyn yeast inh | Abeta rescue
Cc1oc2c(c1C(=O)c1ccccc1)C(=O)C(=O)c1ccccc1-2 | i | 15.8µM* | -10.6% | 21.3% | i
CC(C)NC(=O)NC(=O)COC(=O)c1ccc(OC(F)(F)F)cc1 | . | ? | -11.9% | 6.5% | 10µM*
COC(=O)c1ccc2nc(-c3cccc(Cl)c3)c(Cc3ccccc3OC)n2c1 | i | 35.5µM* | . | -0.9% | i
CCNC(=O)c1ccc(CSc2nc3ccccc3s2)cc1 | i | 14.1µM* | -4.8% | 8.1% | i
Cc1ccc([N+](=O)[O-])cc1S(=O)(=O)N(C(=O)c1ccncc1)c1ccc2oc3c(c2c1)CCCC3 | . | -15.8% | 12.6µM* | 21.6% | i
Cc1ccccc1Cn1c(=O)n(CCc2ccccc2)c(=O)c2sc3ccccc3c21 | i | -17.4% | . | . | i
COC(=O)c1sc(NC(=O)COc2c(C)cccc2C)nc1C | i | 20µM* | 16.6% | 9.7% | i
COc1ccc(-c2ccc(=O)n(Cc3cccc([N+](=O)[O-])c3)n2)cc1 | i | 17.8µM* | -5.0% | 1.0% | .
CCOC(=O)c1cnc(SC2CC(=O)N(c3ccccc3)C2=O)nc1N (stereo not drawn) | i | -9.9% | -14.0% | -4.0% | i
CCN(c1ccccc1)c1cc(C)nc2ncnn12 | i | 9.6% | 6.7% | -4.2% | i
Cc1ccc(N2CC(NC(=O)Cc3ccc(F)cc3)CC2=O)cc1C (stereo not drawn) | i | 22.3% | . | . | i
O=C(Nc1nnc(Cc2ccccc2)s1)c1ccco1 | i | 3.3% | 3.8% | -0.9% | i
CC(=O)NC(c1ccco1)c1cc(Cl)c2ccc(N3CCCCC3)nc2c1O (stereo not drawn) | . | . | 11.6% | . | .
COc1ccc(CN(CC2CCC(C(=O)O)CC2)C(=S)Nc2cc(C)ccc2C)cc1 (stereo not drawn) | i | 22.4µM* | 1.1% | 10.0% | i
COc1ccc(S(=O)(=O)N2CCC(c3nnc(-c4ccccc4C)o3)CC2)c(OC)c1 | 31.6µM* | 0.0% | . | . | i
CCCc1ccc(C2Sc3ccccc3NC3=C2C(=O)c2ccccc23)cc1 (stereo not drawn) | i | 9.6% | . | . | i
O=C(COc1ccccc1C(=O)Nc1ccccc1)Nc1cccc(Cl)c1 | . | . | . | 13.9% | .
Cc1cc(Oc2ccc(-c3ccccc3)cc2)n2ncnc2n1 | i | 17.8µM* | -4.1% | 13.1% | i
Cc1cc(N2CCN(C(=O)Oc3ccc(C(F)(F)F)cc3)CC2)c2ccccc2n1 | i | . | . | . | .
COCc1nnc(NC(=O)c2cc(Cl)ccc2OC)s1 | i | 0.0% | 4.7% | -0.3% | i
Cc1c(C(=O)NCc2cccc([N+](=O)[O-])c2)sc(=O)n1Cc1cccc(F)c1 | i | 17.8µM* | . | 6.3% | i
Cc1cc(Cl)ccc1OCC(=O)Nc1cccc(-c2nc3ccccc3o2)c1 | . | . | . | -0.4% | .
COc1ccccc1CCNC(=O)C(=O)NCC(c1ccc2c(c1)OCO2)N1CCOCC1 (stereo not drawn) | i | -6.4% | . | . | i
Clc1ccc(OCc2nnnn2-c2ccccc2)cc1 | . | 12.6µM* | 4.5% | 3.9% | i
O=C(N1CCN(c2ccccn2)CC1)N1c2ccccc2Sc2ccccc21 | i | -14.7% | 11.2µM* | 12.2% | i
COc1ccc(-c2nc(C(=O)Nc3ccc(C(C)=O)cc3)nn2-c2cccc(Cl)c2)cc1 | ? | ? | . | . | i
Cc1cccc(OCC(=O)N(Cc2ccc(C(C)(C)C)cc2)Cc2ccco2)c1 | i | 7.8% | . | . | i
C[n+]1ccc(/C=C/c2ccc(C=S)cc2)c2ccccc21 | . | . | . | -8.1% | .

Source: PubChem BioAssay (National Center for Advancing Translational Sciences (NCATS))
